Values without a mark were called inactive. Records with an inconclusive call do not appear. A call without a number means that no potency is given here. Active and inactive are the calls of the source. Unless noted, calls follow the shape of the dose curve; as a rule, active = well fitted curve in the direction sought with a large enough effect in the repeat runs; inconclusive = weak or mixed curves; inactive = no such curve, though single readings can be large; an effect the other way counts as inactive or inconclusive.
Experiments:
[1] = qHTS assay to identify small molecule agonists of the hypoxia (HIF-1) signaling pathway (AID 1224846; active = well fitted activation curve with a large enough effect in the signal ratio in the repeat runs, not every such curve was filed as active; the % refers to the signal ratio)
Outline: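 A low-serum medium (0.5% dialyzed FBS) holding 2,000 HRE-bla ME-180 cells per well is preincubated for 5 hrs, dosed with compounds by pintool, and kept a further 17 hrs at 37C, 5% CO2 before CCF4-AM FRET detection of beta-lactamase.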

[2] = qHTS assay to identify small molecule agonists of H2AX - cell viability counter screen (AID 1224847; calls by dose curve;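 also: wild-type CHO-K1 cells; top concentration of the series differs between compounds; nearly all actives have a fitted effect of over 30% in size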)
Outline: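 For this counter screen, overnight-attached CHO-K1 cells received test compounds (15 concentrations, 0.76% DMSO final); 3 hr later at 37C, CellTiter-Glo reagent was added and luminescence recorded after 30 min at room temperature.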

[3] = qHTS RealTime-Glo MT Cell Viability Assay in HepG2 cells - 24 hour (AID 1224867); also: nearly all actives have a fitted effect of over 50% in size
Outline: (§1)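 HepG2 cells (600/well) were dispensed with RealTime-Glo reagents, incubated 5 h at 37 °C, then treated with compounds in DMSO for up to 40 h. Nonlytic NanoLuc luminescence reflecting viable cells was read at each stated time point.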

[4] = qHTS RealTime-Glo MT Cell Viability Assay in HEK293 cells - 32 hour (AID 1224868); also: nearly all actives have a fitted effect of over 50% in size; also: potency is read from the fitted curve at half-maximal effect
Outline: (§2)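 HEK293 cells seeded with NanoLuc/prosubstrate reagent, rested 5 h at 37 C, then dosed and kept at 37 C up to 40 h. Nonlytic real-time luminescence from viable cells read at 0, 8, 16, 24, 32 and 40 h.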

[5] = A CellTox Green Cytotoxicity Assay to monitor cytotoxicity in HEK293 cells - 0 hour (AID 1224869); also: nearly all actives have a fitted effect of over 50% in size
Outline: (§3)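 Fluorescence intensity, read at 0, 8, 16, 24, 32 and 40 h of compound treatment, reflected dye binding to DNA of dead HEK293 cells; compounds (23 nL, DMSO) were added 5 h after plating cells with reagent.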

[6] = qHTS RealTime-Glo MT Cell Viability Assay in HepG2 cells - 40 hour (AID 1224870); also: nearly all actives have a fitted effect of over 50% in size
Outline: (§4)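 HepG2 cells (600/well) mixed with RealTime-Glo MT reagent, settled 5 h at 37 C/5% CO2 before compound addition. Nonlytic NanoLuc luminescence from viable-cell prosubstrate reduction read repeatedly during 40 h treatment at 37 C.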

[7] = A CellTox Green Cytotoxicity Assay to monitor cytotoxicity in HEK293 cells - 40 hour (AID 1224871); also: nearly all actives have a fitted effect of over 45% in size
Outline: as §3

[8] = qHTS RealTime-Glo MT Cell Viability Assay in HEK293 cells - 16 hour (AID 1224872); also: nearly all actives have a fitted effect of over 50% in size; also: potency is read from the fitted curve at half-maximal effect
Outline: as §2

[9] = qHTS RealTime-Glo MT Cell Viability Assay in HepG2 cells - 8 hour (AID 1224873); also: nearly all actives have a fitted effect of over 55% in size
Outline: as §4

[10] = qHTS RealTime-Glo MT Cell Viability Assay in HEK293 cells - 40 hour (AID 1224874); details: RealTime-Glo luminescence; max response: active compounds read low; also: nearly all actives have a fitted effect of over 50% in size; also: potency is read from the fitted curve at half-maximal effect
Outline: (§5)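 Viable HEK293 cells reduce a cell-permeant prosubstrate; the product diffuses out and is consumed by NanoLuc in the medium to give light. Compounds went in after a 5 h incubation and plates were read over the treatment course.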

[11] = A CellTox Green Cytotoxicity Assay to monitor cytotoxicity in HEK293 cells - 24 hour (AID 1224875); also: nearly all actives have a fitted effect of over 45% in size
Outline: as §3

[12] = A CellTox Green Cytotoxicity Assay to monitor cytotoxicity in HepG2 cells - 16 hour (AID 1224876); also: nearly all actives have a fitted effect of over 45% in size
Outline: (§6)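 Using 1536-well format, dye-containing HepG2 suspension was seeded, allowed 5 h at 37 C/5% CO2, dosed by pintool with compounds, positive and negative controls, and imaged for fluorescence across 40 h.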

[13] = qHTS RealTime-Glo MT Cell Viability Assay in HepG2 cells - 32 hour (AID 1224877); also: nearly all actives have a fitted effect of over 55% in size
Outline: as §1

[14] = A CellTox Green Cytotoxicity Assay to monitor cytotoxicity in HepG2 cells - 24 hour (AID 1224878); also: nearly all actives have a fitted effect of over 45% in size
Outline: as §6

[15] = A CellTox Green Cytotoxicity Assay to monitor cytotoxicity in HepG2 cells - 40 hour (AID 1224879); also: nearly all actives have a fitted effect of over 40% in size; also: potency is read from the fitted curve at half-maximal effect
Outline: as §6

[16] = qHTS RealTime-Glo MT Cell Viability Assay in HEK293 cells - 0 hour (AID 1224880)
Outline: as §5

[17] = A CellTox Green Cytotoxicity Assay to monitor cytotoxicity in HEK293 cells - 32 hour (AID 1224881); also: nearly all actives have a fitted effect of over 40% in size
Outline: as §3

[18] = qHTS assay to identify small molecule antagonists of the estrogen related receptor (ERR) signaling pathway from Tox21 library (AID 1224848); also: nearly all actives have a fitted effect of over 50% in size; also: potency is read from the fitted curve at half-maximal effect
Outline: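 ERR reporter cell line (from NTP) seeded 2,000 cells/well, rested 6 h at 37 C/5% CO2, then pin-dosed with compounds in DMSO. After 18 h at 37 C, ONE-Glo added; luminescence read after 30 min at room temperature.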

[19] = qHTS assay to identify small molecule agonists of the estrogen related receptor (ERR) signaling pathway from Tox21 library (AID 1224849; calls by dose curve; also: nearly all actives have a fitted effect of over 15% in size); details: ERR reporter cell line, ONE-Glo luciferase, 18 h; at 92.4 µM (top of the series) unless noted
Outline: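 Screening used an NTP-provided ERR luciferase cell line. Compounds in DMSO were added 6 h after seeding and left 18 h at 37 C before a 30 min ONE-Glo step and luminescence reading.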

Row | SMILES | outcome [1] | Potency [2] | Potency [3] | Potency [4] | Potency [5] | Potency [6] | Potency [7] | Potency [8] | Potency [9] | max response [10] [%] | Potency [11] | Potency [12] | Potency [13] | Potency [14] | Potency [15] | Potency [16] | Potency [17] | Potency [18] | activity change, positive = activation [19] [%] | Potency [10]
1 | Cn1[nH]nnc1=S | inactive | inactive | inactive | inactive | inactive | inactive | inactive | inactive | inactive | 4.93 | inactive | inactive | inactive | inactive | inactive | inactive | inactive |  |  | 
2 | CCc1cc(C)cc(CC)c1-c1c(OC(=O)C(C)(C)C)n2n(c1=O)CCOCC2 | inactive | inactive | inactive | inactive |  | inactive | inactive | inactive | inactive | -25.1 | inactive | inactive | inactive | inactive | inactive | inactive | inactive | inactive | -10 | 
3 | OC(Cc1ccccc1Cl)(Cn1cncn1)C1(Cl)CC1 (centres undefined) | inactive |  | inactive | 49 µM (active) | inactive | inactive |  |  | inactive |  | inactive | inactive | inactive | inactive | inactive | inactive |  | 48.6 µM (active) | -38.2 | 49 µM (active)
4 | O=C(CBr)c1ccc(O)cc1 | inactive | inactive | inactive |  | inactive | inactive | inactive |  | inactive | 22.3 | inactive | inactive |  | inactive |  | inactive | inactive |  | -26 | 
5 | CC(C)(C)c1ccc(CSc2cnn(C(C)(C)C)c(=O)c2Cl)cc1 | inactive |  |  | 0.011 µM (active) | inactive | inactive |  | 0.436 µM (active) |  |  | inactive | inactive | inactive | inactive | 43.6 µM (active) | inactive | inactive | 0.0054 µM (active) | -52.9 | 0.0069 µM (active)
6 | CCOP(=S)(OCC)OC(Cl)C(Cl)(Cl)Cl (centres undefined) | inactive | inactive | inactive | inactive |  | inactive |  | inactive | inactive |  |  | inactive | inactive | inactive | inactive | inactive |  | inactive | 4.56 | 
7 | CC(O)C#N (centres undefined) | inactive | inactive | inactive | inactive | inactive |  |  | inactive | inactive |  | inactive | inactive | inactive | inactive | inactive | inactive | inactive |  |  | 
8 | CCOP(=S)(OCC)SCS(=O)(=O)CC | inactive | inactive | inactive |  | inactive | inactive | inactive |  | inactive |  | inactive | inactive | inactive | inactive | inactive |  | inactive | inactive | -5.31 | 
9 | CN(CCCC(O)c1cccnc1)N=O (centres undefined) | inactive | inactive | inactive | inactive | inactive | inactive | inactive | inactive | inactive | -1.33 | inactive | inactive | inactive | inactive | inactive | inactive | inactive |  |  | 
10 | Nc1ccc(Sc2ccc(N)cc2)cc1 | inactive | inactive | inactive | inactive | inactive |  | inactive | inactive | inactive |  | inactive |  | inactive |  |  |  |  | inactive | 9.92 | 
11 | C1CCC2CCCCC2C1 (centres undefined) | inactive | inactive | inactive | inactive | inactive | inactive | inactive | inactive | inactive |  | inactive | inactive | inactive | inactive | inactive | inactive | inactive | inactive | -0.0659 | 

From PubChem BioAssay (Tox21)
